From the supplement of paper PMC10849652
The full data set covers some 8,800 targets. This sample favours those with a hit. About 0.5% of all pairs of compound and target were hits. A number with no mark means an inactive call.

Assays:
Assay in all cases: log2 fold change, soluble protein after heating vs DMSO (PISA); higher = thermal stabilisation; K562 lysate, 10 uM; active = over 0.2 and 3.5 SD of the protein, either way, in both replicates (recomputed)
[1] = compound: C1=CC2=NC=CN=C2C=C1/C=C/3\C(=O)NC(=O)S3
How it was run: (§1)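 Soluble protein was defined as the supernatant remaining after 21,000xg for 90 min, following pooling of heated aliquots and adjustment to 0.5% NP-40 at 4°C. Before that, crude K562 extract at 1 mg/mL protein in PBS pH 7.4 with 1 mM MgCl2 was treated with 10 μM compound for 30 min and heated for 3 min across 48°C-58°C. Quantification used TMTpro 16plex LC-MS/MS with channel sums equalised, and values are log-two fold changes in thermal stability relative to solvent controls from duplicates.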

[2] = compound: C1=CC=C(C=C1)C2=NC(=C(N2)C3=CC=NC=C3)C4=CC(=C(C=C4)Cl)O
How it was run: as §1

[3] = compound: C1COCCN1CCN2C3=CC=CC=C3N=C2NC(=O)C4=CC(=CC=C4)[N+](=O)[O-] [IRAK-1-4 Inhibitor I]
How it was run: as §1

[4] = compound: C=CC(=O)N1CCC[C@@H](n2nc(-c3ccc(Oc4ccccc4)cc3)c3c(N)ncnc32)C1 [ibrutinib]
How it was run: as §1

[5] = compound: CC(C)(C)Cn1c(N)nc2ccc(-c3[nH]c(C(C)(C)C)nc3-c3ccc(F)cc3)nc21 [ralimetinib]
How it was run: as §1

[6] = compound: CC(C)(O)CC(=O)NCCn1ccc2ncnc(Nc3ccc(Oc4cccc(C(F)(F)F)c4)c(Cl)c3)c21
How it was run: as §1

[7] = compound: CC1=C(C(CC(=O)N1)C2=CC=C(C=C2)C(F)(F)F)C(=O)NC3=C(C=C4C(=C3)C=NN4)F
How it was run: as §1

[8] = compound: CC1=C(C=C(C=C1)NC(=O)C2=CC(=CC=C2)C(C)(C)C#N)NC3=CC4=C(C=C3)N=CN(C4=O)C
How it was run: as §1

[9] = compound: CC1=C(C=C(C=C1)NC(=O)C2=CC(=CC=C2)N(C)C)NC(=O)C3=CC=C(C=C3)O
How it was run: as §1

[10] = compound: C#Cc1cccc(Nc2ncnc3cc(OCCOC)c(OCCOC)cc23)c1 [erlotinib]
How it was run: as §1

[11] = compound: C1=CC(=CC=C1C2=NC3=C(N2)C=C(C=C3)C(=O)N)OC4=CC=C(C=C4)Cl
How it was run: as §1

[12] = compound: C1CCN(C1)C(=O)NC2=CC=CC(=C2)NC3=NC=C(C(=N3)NCCC4=CN=CN4)Br
How it was run: as §1

[13] = compound: C1CN(CCC1(CC2=CC=C(C=C2)Cl)N)C3=NC=NC4=C3C=CN4
How it was run: as §1

[14] = compound: CC(C)C1=C2N=C(C=C(N2N=C1)NCC3=CC=CC=C3)NCCCCCCN
How it was run: as §1

[15] = compound: CC1=C(C2=C(C=C1)C(=O)C3=CC=CC=C3N2CCCN)C
How it was run: as §1

[16] = compound: CC(=O)c1cnc2ccc(-c3cc(Cl)c(O)c(Cl)c3)nc2c1N[C@H]1CC[C@H](CN(C)C)CC1
How it was run: as §1

[17] = compound: CC1=CC=C(C=C1)SC2=C3C=C(SC3=CN=C2)C(=O)N
How it was run: as §1

[18] = compound: C/C(=N\NC(=O)C1=CC(=CC=C1)S(=O)(=O)N2CCOCC2)/C3=C(C=CC(=C3)Cl)O
How it was run: as §1

[19] = compound: C1=CC2=C(C=CC(=C2)/C=C\3/C(=O)NC(=NCC4=CC=CS4)S3)N=C1
How it was run: as §1

[20] = compound: C1=CC=C2C(=C1)C3=NNC4=CC=CC(=C43)C2=O
How it was run: as §1

Chain of UniProt Q8TD43 (Q8TD43 whole entry, looked up): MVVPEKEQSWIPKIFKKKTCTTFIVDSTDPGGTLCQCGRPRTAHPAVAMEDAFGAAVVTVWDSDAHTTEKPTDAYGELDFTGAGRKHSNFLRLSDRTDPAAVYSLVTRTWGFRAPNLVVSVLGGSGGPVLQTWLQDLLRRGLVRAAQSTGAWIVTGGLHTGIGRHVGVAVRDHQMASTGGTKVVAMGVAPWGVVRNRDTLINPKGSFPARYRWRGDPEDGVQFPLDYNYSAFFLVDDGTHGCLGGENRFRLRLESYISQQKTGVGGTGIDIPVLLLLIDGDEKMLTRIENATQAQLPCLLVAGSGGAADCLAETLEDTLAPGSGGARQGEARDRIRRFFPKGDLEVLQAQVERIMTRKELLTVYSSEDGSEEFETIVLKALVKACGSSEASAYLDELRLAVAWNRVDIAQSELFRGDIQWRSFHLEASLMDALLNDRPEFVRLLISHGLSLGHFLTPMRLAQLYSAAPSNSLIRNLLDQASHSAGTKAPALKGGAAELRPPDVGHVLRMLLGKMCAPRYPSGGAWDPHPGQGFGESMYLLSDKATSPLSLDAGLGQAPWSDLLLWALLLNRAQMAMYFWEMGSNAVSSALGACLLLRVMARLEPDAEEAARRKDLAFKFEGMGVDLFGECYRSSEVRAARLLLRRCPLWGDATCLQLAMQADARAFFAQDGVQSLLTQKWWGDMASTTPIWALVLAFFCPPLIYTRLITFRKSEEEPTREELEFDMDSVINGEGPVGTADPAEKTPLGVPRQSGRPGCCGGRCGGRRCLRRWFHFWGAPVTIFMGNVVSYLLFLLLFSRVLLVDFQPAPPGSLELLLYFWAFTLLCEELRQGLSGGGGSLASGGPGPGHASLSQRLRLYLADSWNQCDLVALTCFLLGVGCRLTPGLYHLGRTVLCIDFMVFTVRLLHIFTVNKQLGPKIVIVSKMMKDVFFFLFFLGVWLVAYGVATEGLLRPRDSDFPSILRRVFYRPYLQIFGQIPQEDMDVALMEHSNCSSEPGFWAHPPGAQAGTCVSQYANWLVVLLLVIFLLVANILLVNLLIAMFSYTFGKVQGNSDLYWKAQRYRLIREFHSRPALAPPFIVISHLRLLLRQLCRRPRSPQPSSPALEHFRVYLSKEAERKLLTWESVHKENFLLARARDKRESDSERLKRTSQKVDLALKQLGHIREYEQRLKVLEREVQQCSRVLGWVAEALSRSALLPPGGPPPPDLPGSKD
Chain of UniProt P06753 (P06753 whole entry, looked up): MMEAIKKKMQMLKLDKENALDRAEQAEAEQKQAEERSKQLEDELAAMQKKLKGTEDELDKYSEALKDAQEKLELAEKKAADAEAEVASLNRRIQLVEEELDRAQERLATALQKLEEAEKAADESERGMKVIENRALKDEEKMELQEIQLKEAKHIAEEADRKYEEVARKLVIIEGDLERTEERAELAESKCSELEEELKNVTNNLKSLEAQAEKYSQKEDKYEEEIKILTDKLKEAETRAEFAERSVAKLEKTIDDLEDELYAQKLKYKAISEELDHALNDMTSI
Chain of UniProt O43399 (O43399 whole entry, looked up): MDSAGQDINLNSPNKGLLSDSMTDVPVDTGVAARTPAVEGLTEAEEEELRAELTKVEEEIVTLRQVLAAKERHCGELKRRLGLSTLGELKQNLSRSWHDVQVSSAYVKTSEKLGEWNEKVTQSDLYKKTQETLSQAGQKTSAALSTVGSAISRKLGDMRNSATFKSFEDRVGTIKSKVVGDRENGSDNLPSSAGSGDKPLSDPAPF
Chain of UniProt P42680 (P42680 whole entry, looked up): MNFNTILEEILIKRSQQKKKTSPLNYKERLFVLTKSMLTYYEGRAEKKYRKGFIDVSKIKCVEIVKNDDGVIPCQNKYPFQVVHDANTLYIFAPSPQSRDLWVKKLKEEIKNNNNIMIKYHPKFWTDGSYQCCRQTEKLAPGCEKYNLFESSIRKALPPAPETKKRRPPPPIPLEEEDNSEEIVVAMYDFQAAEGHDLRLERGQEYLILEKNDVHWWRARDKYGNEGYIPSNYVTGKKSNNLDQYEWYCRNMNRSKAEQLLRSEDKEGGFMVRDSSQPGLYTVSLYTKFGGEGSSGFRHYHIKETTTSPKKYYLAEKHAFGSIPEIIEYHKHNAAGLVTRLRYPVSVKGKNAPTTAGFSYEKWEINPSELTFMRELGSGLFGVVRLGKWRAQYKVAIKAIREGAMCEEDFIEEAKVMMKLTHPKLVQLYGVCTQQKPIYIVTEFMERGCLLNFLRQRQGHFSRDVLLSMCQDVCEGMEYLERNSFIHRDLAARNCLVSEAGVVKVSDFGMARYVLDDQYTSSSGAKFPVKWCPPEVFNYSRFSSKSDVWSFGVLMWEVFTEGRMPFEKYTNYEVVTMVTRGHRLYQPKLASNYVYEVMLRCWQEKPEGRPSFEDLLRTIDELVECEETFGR
Chain of UniProt P0C1Z6 (P0C1Z6 whole entry, looked up): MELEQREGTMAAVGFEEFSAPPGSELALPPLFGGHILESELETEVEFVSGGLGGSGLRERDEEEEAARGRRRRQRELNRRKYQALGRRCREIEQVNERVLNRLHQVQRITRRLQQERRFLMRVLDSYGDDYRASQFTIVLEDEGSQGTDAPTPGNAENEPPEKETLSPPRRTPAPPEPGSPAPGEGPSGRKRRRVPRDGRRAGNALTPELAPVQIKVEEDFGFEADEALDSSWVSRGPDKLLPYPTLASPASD
Chain of UniProt P15923 (P15923 whole entry, looked up): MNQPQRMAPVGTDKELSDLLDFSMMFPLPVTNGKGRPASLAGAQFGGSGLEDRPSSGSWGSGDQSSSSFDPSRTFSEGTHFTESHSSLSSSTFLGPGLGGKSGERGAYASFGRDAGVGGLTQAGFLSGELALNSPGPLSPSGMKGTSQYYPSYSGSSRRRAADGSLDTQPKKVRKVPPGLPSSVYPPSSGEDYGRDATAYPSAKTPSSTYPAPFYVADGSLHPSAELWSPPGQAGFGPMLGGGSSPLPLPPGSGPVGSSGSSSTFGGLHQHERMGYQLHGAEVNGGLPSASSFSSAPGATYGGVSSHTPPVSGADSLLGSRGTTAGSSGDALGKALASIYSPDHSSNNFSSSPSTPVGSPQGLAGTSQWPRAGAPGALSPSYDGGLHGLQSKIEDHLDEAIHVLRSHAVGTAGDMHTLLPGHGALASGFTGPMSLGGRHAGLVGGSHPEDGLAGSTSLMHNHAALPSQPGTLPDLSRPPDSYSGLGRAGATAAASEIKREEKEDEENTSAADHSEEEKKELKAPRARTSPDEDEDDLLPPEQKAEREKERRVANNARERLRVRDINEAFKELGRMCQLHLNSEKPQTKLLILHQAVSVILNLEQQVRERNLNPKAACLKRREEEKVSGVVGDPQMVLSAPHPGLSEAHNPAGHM
Chain of UniProt Q96RT8 (Q96RT8 whole entry, looked up): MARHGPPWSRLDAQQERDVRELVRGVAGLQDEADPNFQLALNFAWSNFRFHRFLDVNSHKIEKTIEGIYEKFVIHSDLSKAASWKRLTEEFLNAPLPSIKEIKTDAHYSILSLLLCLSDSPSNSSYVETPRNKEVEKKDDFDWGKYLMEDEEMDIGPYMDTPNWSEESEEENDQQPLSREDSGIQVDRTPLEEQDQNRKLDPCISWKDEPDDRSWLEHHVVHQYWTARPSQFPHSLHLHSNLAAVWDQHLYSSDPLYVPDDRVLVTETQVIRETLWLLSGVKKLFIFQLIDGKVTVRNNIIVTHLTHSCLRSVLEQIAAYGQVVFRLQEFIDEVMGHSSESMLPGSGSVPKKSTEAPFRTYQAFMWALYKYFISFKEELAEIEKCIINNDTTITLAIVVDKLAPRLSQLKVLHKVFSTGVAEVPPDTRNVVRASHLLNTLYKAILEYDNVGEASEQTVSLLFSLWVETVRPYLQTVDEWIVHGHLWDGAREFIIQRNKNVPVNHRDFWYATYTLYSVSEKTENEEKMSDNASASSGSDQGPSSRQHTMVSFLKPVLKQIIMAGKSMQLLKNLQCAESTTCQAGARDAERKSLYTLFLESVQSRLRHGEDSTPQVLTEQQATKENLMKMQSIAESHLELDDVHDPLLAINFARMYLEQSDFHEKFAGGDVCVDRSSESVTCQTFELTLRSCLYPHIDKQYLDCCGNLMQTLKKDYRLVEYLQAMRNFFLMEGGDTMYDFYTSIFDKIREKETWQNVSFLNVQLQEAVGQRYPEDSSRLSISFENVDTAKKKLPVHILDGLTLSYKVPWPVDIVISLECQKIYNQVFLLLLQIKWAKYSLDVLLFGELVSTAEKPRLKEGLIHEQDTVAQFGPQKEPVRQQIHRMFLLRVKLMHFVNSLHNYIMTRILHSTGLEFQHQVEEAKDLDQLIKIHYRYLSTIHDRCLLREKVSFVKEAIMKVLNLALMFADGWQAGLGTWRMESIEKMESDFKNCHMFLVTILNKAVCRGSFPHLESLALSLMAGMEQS
Chain of UniProt P55851 (P55851 whole entry, looked up): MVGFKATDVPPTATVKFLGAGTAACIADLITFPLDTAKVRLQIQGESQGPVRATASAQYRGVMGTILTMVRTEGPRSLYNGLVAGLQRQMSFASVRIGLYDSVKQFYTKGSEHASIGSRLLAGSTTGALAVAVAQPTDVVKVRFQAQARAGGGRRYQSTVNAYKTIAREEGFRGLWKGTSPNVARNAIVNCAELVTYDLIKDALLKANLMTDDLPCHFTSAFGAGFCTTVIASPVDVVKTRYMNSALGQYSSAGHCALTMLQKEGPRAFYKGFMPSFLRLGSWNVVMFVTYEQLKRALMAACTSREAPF
Chain of UniProt Q9BRN9 (Q9BRN9 whole entry, looked up): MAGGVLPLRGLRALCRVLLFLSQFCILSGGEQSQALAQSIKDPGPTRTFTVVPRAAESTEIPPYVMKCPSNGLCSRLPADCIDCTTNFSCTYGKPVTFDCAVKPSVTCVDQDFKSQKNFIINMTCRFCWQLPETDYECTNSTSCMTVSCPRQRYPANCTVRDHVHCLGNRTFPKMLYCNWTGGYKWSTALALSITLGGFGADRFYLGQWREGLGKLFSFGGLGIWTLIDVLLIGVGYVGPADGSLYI

Target	log2 fold change [1]	log2 fold change [2]	log2 fold change [3]	log2 fold change [4]	log2 fold change [5]	log2 fold change [6]	log2 fold change [7]	log2 fold change [8]	log2 fold change [9]	log2 fold change [10]	log2 fold change [11]	log2 fold change [12]	log2 fold change [13]	log2 fold change [14]	log2 fold change [15]	log2 fold change [16]	log2 fold change [17]	log2 fold change [18]	log2 fold change [19]	log2 fold change [20]
UBAP2L isoform 1 (UniProt Q14157)	0.081	-0.367	0.084	-0.075	-0.306	-0.123	0.114	-0.833 (active)	-0.161											
TM2D3 (UniProt Q9BRN9)	-0.068	0.205	0.148	0.02	-0.14	-0.157			0.07	0.104	-0.083	0.153	0.088	-0.201						
TRPM4 (UniProt Q8TD43)	-0.094	0.004	-0.152	0.099	-0.021	-0.063		0.116	0.05	0.018	0.164			-0.325	-0.055					
TNFAIP3 (UniProt P21580)	0.03	-0.049	0.047	-0.123	-0.056	0.005	0.003	-0.035	0.068	0.018	0.024	-0.296	0.09	-0.045	0.016	-0.1	0.053			
TASP1 (UniProt Q9H6P5)	-0.102	-0.022	0.055	0.005	-0.073	-0.062	0.089	0.009	-0.012	-0.013	-0.017	-0.062	0.092	0.028	-0.114	0.04	0.067			
UBN1 (UniProt Q9NPG3)								0.066				0	-0.023		0.03	0.015	0.081	0.032	-0.056	0.051
TCF3 (UniProt X6REB3)																		-0.006	-0.208	-0.192
TMPO isoform 2 (UniProt P42167)	0.143			-0.108								0.163	0.038		-0.006			-0.053	0.044	-0.121
TUBA4A (UniProt C9JQ00)	-0.18			0.125																
TLE3 isoform 5 (UniProt Q04726)	0.237	0.06	-0.021	0.045	-0.027	-0.077	0.138	0.093	0.018	0.036	-0.068	-0.068	0.01	-0.061	-0.053	-0.022	-0.035			
UBAP2 (UniProt Q5JV08)							-0.097													
TCF20 (UniProt Q9UGU0)	0.039			-0.025				-0.004		-0.04	-0.001			-0.317	-0.212	0.128	-0.166			
UBAP2L (UniProt F8W726)								-0.547 (active)								0.275	-0.025	-0.074	0.048	0.168
TPM3 isoform 3 (UniProt P06753)		-0.033	-0.016		0.145	0.093		-0.157	0.012	-0.074	-0.076	0.084	-0.068	-0.125	0.005	0.066	-0.032	-0.007	-0.006	0.08
TEC (UniProt P42680)							-0.023					-0.024	-0.038			-0.096	0.143	0.092	-0.051	-0.048
TPD52L2 isoform 3 (UniProt O43399)	-0.028	-0.049	0.029	0.288	0.167	-0.038	-0.007		0.107	0.008	-0.036			0.017						
TEDC1 (UniProt Q86SX3)		0.05	-0.06		-0.049	-0.001	0	-0.018	0.082	0.05	0.057	-0.127	-0.048	-0.066	-0.033	-0.023	-0.024			
TRAF7 (UniProt Q6Q0C0)		-0.026	-0.047		0.046	-0.091	0.023	0.07	-0.031			-0.05	0.116		-0.022			0.006	-0.042	-0.151
TFPT (UniProt P0C1Z6)	-0.186			0.046						-0.078	0.037			-0.053	-0.145	0.1	-0.06			
THAP9 (UniProt Q9H5L6)	0.01	0.028	0.145	0.038	-0.168	-0.332		0.234	0.017			-0.092	0.098		-0.199	-0.061	-0.087	0.019	-0.015	-0.042
TCF3 isoform 2 (UniProt P15923)		0.154	-0.249		-0.118	-0.103		-0.1	0.118	0.131	-0.049			0.046						
U2AF1L5 (UniProt P0DN76)		-0.066	0.132		-0.019	0.001	-0.008		0.143	-0.029	0.044	0.109	-0.107	0.069	-0.003	-0.047	0.011			
TUBGCP5 (UniProt Q96RT8)	0.024	0.013	-0.034	0.036	0.038	0.026	0.009	-0.007	-0.049			-0.003	-0.043		0.001	0.363	-0.118	0.001	-0.026	0.01
UCP2 (UniProt P55851)		0.011	-0.026		0.091	-0.081	0.073	-0.045	-0.1									0.217	-0.114	-0.025
TMEM154 (UniProt Q6P9G4)		0.01	0.019		-0.079	0.164		-0.052	0.172			-0.096	0.108		0.048					
